# Reference: the supplement of paper PMC9023506
# Structures can show the parent of a compound that is named as a salt.
# System: Danio rerio larvae (5 dpf)
# Experiment: optomotor response to red moving lines, difference vs DMSO (percentage points (treated minus DMSO)); higher = more of the behaviour than the DMSO vehicle control
# Conditions: 10 µM; exposure time: 3 h pre-incubation + 3 h imaging
# Description: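 5-dpf wild-type zebrafish larvae were imaged in 96-well plates. They were treated with 190 Tocris FDA-approved drugs at 10 µM (1 µl/ml DMSO) for 3 h before and 3 h during imaging at 28.5 °C, 48 larvae per drug. Automated image analysis gave % time moving and optomotor responses. Values are drug group mean minus DMSO vehicle mean (n=844), in percentage points, for 10 behaviours.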
row,Structure (SMILES),optomotor response to red moving lines
1,N#Cc1ccc(C(c2ccc(C#N)cc2)n2cncn2)cc1 [Letrozole],-12.7
2,Cc1cccc(CN2CCN(C(c3ccccc3)c3ccc(Cl)cc3)CC2)c1 (stereo not given) [Meclizine dihydrochloride],-10.1
3,CN(C)CCc1c[nH]c2ccc(C[C@H]3COC(=O)N3)cc12 [Zolmitriptan],2.8
4,CCc1ccc(CCOc2ccc(CC3SC(=O)NC3=O)cc2)nc1 (stereo not given) [Pioglitazone hydrochloride],-7.97
5,COc1cc(N)c(Cl)cc1C(=O)NC1CCN(CCCOc2ccc(F)cc2)CC1OC (stereo not given) [Cisapride],-3.64
6,O=C1CCc2cc(OCCCCc3nnnn3C3CCCCC3)ccc2N1 [Cilostazol],-8.76
7,CC(C)(C#N)c1cc(Cn2cncn2)cc(C(C)(C)C#N)c1 [Anastrozole],-3.51
8,CC(C)(C(=O)O)c1ccc(C(O)CCCN2CCC(C(O)(c3ccccc3)c3ccccc3)CC2)cc1 (stereo not given) [Fexofenadine hydrochloride],3.62
9,CCOc1cc(CC(=O)N[C@@H](CC(C)C)c2ccccc2N2CCCCC2)ccc1C(=O)O [Repaglinide],3.38
10,CC(=O)NC[C@H]1CN(c2ccc(N3CCOCC3)c(F)c2)C(=O)O1 [Linezolid],4.59
11,CC(=O)Oc1ccccc1C(=O)O [Aspirin],7.38
12,Nc1ccn([C@@H]2O[C@H](CO)[C@@H](O)C2(F)F)c(=O)n1 [Gemcitabine hydrochloride],12.3
13,CNC(=O)c1cc(Oc2ccc(NC(=O)Nc3ccc(Cl)c(C(F)(F)F)c3)cc2)ccn1 [Sorafenib],-10.7
14,O=c1n(CCCN2CCN(c3cccc(Cl)c3)CC2)nc2ccccn12 [Trazodone hydrochloride],14.6
15,CC1=Nc2ccc(Cl)cc2S(=O)(=O)N1 [Diazoxide],0.599
16,OCCN(CCO)c1nc(N2CCCCC2)c2nc(N(CCO)CCO)nc(N3CCCCC3)c2n1 [Dipyridamole],-6.85
17,CCC(=O)O[C@]1(C(=O)SCF)[C@H](C)C[C@H]2[C@@H]3C[C@H](F)C4=CC(=O)C=C[C@]4(C)[C@@]3(F)[C@@H](O)C[C@@]21C [Fluticasone propionate],-12.2
18,CC(=O)Nc1ccc(O)cc1 [Acetaminophen],-2.99
19,OCc1cc(C(O)CNCCCCCCOCCCCc2ccccc2)ccc1O (stereo not given) [Salmeterol xinafoate],5
20,CC(C)COCC(CN(Cc1ccccc1)c1ccccc1)N1CCCC1 (stereo not given) [Bepridil hydrochloride],3.6

row,Structure (SMILES),optomotor response to red moving lines
1,CNC(=O)c1ccccc1Sc1ccc2c(/C=C/c3ccccn3)n[nH]c2c1 [Axitinib],1.5
2,CC(C)n1c(/C=C/C(O)CC(O)CC(=O)O)c(-c2ccc(F)cc2)c2ccccc21 (stereo not given) [Fluvastatin sodium],-2.5
3,CC(=O)O[C@H]1C(=O)[C@@]2(C)[C@H]([C@H](OC(=O)c3ccccc3)[C@]3(O)C[C@H](OC(=O)[C@H](O)[C@@H](NC(=O)c4ccccc4)c4ccccc4)C(C)=C1C3(C)C)[C@]1(OC(C)=O)CO[C@@H]1C[C@@H]2O [Taxol],6.51
4,Nc1cc(N2CCCCC2)nc(N)[n+]1[O-] [Minoxidil],-13.4
5,CN1CCC[C@@H]1CCO[C@](C)(c1ccccc1)c1ccc(Cl)cc1 [Clemastine fumarate],16.7
6,CN1CC[C@@H](NC(=O)Nc2ccc(C#N)cc2)C[C@@H]1c1nc2ccccc2[nH]1,-0.356
7,CCCCCCCN(CC)CCCC(O)c1ccc(NS(C)(=O)=O)cc1 (stereo not given) [Ibutilide hemifumarate],10.1
8,CCCCNc1cc(C(=O)O)cc(S(N)(=O)=O)c1Oc1ccccc1 [Bumetanide],19.3
9,Cc1nnc(C(C)C)n1C1C[C@H]2CC[C@@H](C1)N2CC[C@H](NC(=O)C1CCC(F)(F)CC1)c1ccccc1 (stereo in doubt) [Maraviroc],-6.34
10,NC(=O)OCC(COC(N)=O)c1ccccc1 [Felbamate],-9.28
11,CCOC(=O)C1=C(COCCN)NC(C)=C(C(=O)OC)C1c1ccccc1Cl (stereo not given) [Amlodipine besylate],-1.08
12,CCOC(=O)N1CCC(=C2c3ccc(Cl)cc3CCc3cccnc32)CC1 [Loratidine],-14.1
13,COc1cccc2c1C(=O)c1c(O)c3c(c(O)c1C2=O)C[C@@](O)(C(=O)CO)C[C@@H]3O[C@H]1C[C@H](N)[C@H](O)[C@H](C)O1 [Doxorubicin hydrochloride],-1.73
14,COc1ccccc1OCCNCC(O)COc1cccc2[nH]c3ccccc3c12 (stereo not given) [Carvedilol],1.15
15,COCCCOc1cc(C[C@@H](C[C@H](N)[C@@H](O)C[C@H](C(=O)NCC(C)(C)C(N)=O)C(C)C)C(C)C)ccc1OC [Aliskiren hemifumarate],0.559
16,NS(=O)(=O)Cc1noc2ccccc12 [Zonisamide],13
17,Nc1nc2[nH]cc(CCc3ccc(C(=O)N[C@@H](CCC(=O)O)C(=O)O)cc3)c2c(=O)[nH]1 [Pemetrexed],-7.22
18,CCC(C)(C)C(=O)O[C@H]1C[C@@H](C)C=C2C=C[C@H](C)[C@H](CC[C@@H]3C[C@@H](O)CC(=O)O3)[C@H]21 [Simvastatin],-5.54
19,CCOc1nc2cccc(C(=O)O)c2n1Cc1ccc(-c2ccccc2-c2nnn[nH]2)cc1 [Candesartan],4.89
20,CCOc1ccccc1OCCN[C@H](C)Cc1ccc(OC)c(S(N)(=O)=O)c1 [Tamsulosin hydrochloride],-6.78
